The results in this text go back to PubChem BioAssay.

Unmarked numbers belong to inactive results. For some of these results: Potency and affinity values are given separately. Active and inactive are the calls of the source. Unless noted, the rule behind the calls is not given here.

Assay [1] can be described thus: antimalarial activity against Dd2 strain (AID 2302;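 active = growth inhibition above 50% at the single 2 µM test dose, taken to imply half-maximal potency below 2 µM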;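 note: 0% = DMSO untreated growth and 100% = chloroquine plus artemisinin killed control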). Particulars: P. falciparum Dd2 in RBCs, LDH growth readout, 72 h; at 2 µM; active compounds read high.
Assay [2] can be described thus: human hepatoma cell viability loss – ATP luminescence, cytotoxicity control for P. falciparum antimalarial project, primary screen (AID 2303;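 active = inhibition above 50%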;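 note: 0% = DMSO wells and 100% = digitonin-killed cells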). Conditions: HepG2 viability, 24-48 h, at 10 µM, active compounds read high.
Assay [3] addresses L-lactate dehydrogenase (Plasmodium falciparum (isolate CDC / Honduras)) (UniProt Q27743). As to the kind of experiment: PfLDH activity inhibition – cell lysate, 3D7 strain, counter-screen for P. falciparum growth inhibition project (AID 2304).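 Note: 0% = vehicle and 100% = reference inhibitor.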 Particulars: P. falciparum 3D7 crude extract, LDH APAD/NBT absorbance; at 2 µM; active compounds read high. (In general: A counterscreen serves to expose hits that act by an unwanted route or on another target.)

Assay [4] is described as follows: inhibition of 3D7 malaria parasite growth – strain 3D7 (AID 2306).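 Note: 0% = DMSO wells and 100% = chloroquine plus artemisinin control wells.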 Conditions: P. falciparum 3D7 erythrocytic growth, LDH absorbance, 72 h; at 2 µM; active compounds read high.
Assay [5] concerns the target Calcium-dependent protein kinase 1 (Plasmodium falciparum (isolate 3D7)) (UniProt P62344). Put plainly: PfCDPK1 kinase inhibitors, biochemical, TCAMS library (AID 1159585; cut-off not given, nearly all actives have IC50 up to about 0.98 µM;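 note: inhibitors leave more ATP so luminescence rises with inhibition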). Particulars: recombinant PfCDPK1, Kinase-Glo ATP depletion luminescence. (In general: Kinase-Glo reads ATP consumption through a luciferase reaction.)
Assay [6] has as its target Plasmodium falciparum protein kinase 6 (PK6, PF3D7_1337100) (UniProt Q8IDW1). Put plainly: PfPK6 kinase inhibitors, biochemical, TCAMS library (AID 1159586). Particulars: recombinant PfPK6, Kinase-Glo ATP depletion luminescence.
The target in assay [7] is Protein kinase 7 (PK7), Plasmodium falciparum 3D7 (PF3D7_0213400) (UniProt Q7YTF7). Put plainly: inhibition of Plasmodium PK7 catalytic activity – biochemical, TCAMS antimalarial set, Kinase-Glo luminescence (AID 1159587). Particulars: recombinant PfPK7, Kinase-Glo ATP depletion luminescence.
For assay [8], the target named is Calcium-dependent protein kinase 4 (Plasmodium falciparum (isolate 3D7)) (UniProt Q8IBS5). As to the kind of experiment: PfCDPK4 kinase inhibitors, biochemical, TCAMS library (AID 1159588; cut-off not given, nearly all actives have IC50 up to about 0.91 µM). Conditions: recombinant PfCDPK4, Kinase-Glo ATP depletion luminescence.
Calcium-dependent protein kinase 4 (Plasmodium falciparum (isolate 3D7)), sequence (Q8IBS5 whole entry, looked up): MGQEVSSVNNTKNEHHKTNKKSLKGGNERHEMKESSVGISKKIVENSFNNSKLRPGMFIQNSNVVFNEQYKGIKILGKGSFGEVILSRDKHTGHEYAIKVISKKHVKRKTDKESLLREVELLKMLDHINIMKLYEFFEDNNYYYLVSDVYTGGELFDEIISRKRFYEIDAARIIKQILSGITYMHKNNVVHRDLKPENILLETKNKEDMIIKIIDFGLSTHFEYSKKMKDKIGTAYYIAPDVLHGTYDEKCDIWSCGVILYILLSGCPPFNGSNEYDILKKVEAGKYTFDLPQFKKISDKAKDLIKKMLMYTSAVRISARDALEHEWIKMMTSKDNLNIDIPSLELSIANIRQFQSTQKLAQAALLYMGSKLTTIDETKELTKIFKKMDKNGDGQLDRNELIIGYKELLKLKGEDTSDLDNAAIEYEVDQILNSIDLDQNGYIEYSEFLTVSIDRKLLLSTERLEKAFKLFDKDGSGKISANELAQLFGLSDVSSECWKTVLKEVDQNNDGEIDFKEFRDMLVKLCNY

L-lactate dehydrogenase (Plasmodium falciparum (isolate CDC / Honduras)), sequence (Q27743 whole entry, looked up): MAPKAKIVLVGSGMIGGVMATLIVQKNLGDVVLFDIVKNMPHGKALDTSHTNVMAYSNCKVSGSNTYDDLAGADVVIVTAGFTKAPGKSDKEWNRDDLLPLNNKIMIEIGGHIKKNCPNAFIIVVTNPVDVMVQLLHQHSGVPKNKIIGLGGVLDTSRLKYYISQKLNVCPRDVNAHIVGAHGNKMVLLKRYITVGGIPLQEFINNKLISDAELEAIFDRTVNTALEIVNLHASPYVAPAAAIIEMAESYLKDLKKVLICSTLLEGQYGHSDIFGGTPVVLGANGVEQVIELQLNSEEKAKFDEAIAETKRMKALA
Calcium-dependent protein kinase 1 (Plasmodium falciparum (isolate 3D7)), sequence (P62344 whole entry, looked up): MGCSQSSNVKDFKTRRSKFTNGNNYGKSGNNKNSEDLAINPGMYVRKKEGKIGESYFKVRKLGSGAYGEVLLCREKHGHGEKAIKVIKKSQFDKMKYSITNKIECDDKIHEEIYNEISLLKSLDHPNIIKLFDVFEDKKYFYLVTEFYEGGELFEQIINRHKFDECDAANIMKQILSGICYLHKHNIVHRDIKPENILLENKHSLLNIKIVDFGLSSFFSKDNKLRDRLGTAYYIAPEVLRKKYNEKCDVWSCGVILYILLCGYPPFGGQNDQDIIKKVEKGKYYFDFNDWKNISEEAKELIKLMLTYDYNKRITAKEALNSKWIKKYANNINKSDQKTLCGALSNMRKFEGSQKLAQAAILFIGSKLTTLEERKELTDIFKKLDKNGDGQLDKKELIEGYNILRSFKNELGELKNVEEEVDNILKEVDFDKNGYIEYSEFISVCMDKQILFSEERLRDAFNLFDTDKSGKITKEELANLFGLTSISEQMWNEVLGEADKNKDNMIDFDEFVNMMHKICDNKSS
Protein kinase 7 (PK7), Plasmodium falciparum 3D7 (PF3D7_0213400), sequence (Q7YTF7 1-343): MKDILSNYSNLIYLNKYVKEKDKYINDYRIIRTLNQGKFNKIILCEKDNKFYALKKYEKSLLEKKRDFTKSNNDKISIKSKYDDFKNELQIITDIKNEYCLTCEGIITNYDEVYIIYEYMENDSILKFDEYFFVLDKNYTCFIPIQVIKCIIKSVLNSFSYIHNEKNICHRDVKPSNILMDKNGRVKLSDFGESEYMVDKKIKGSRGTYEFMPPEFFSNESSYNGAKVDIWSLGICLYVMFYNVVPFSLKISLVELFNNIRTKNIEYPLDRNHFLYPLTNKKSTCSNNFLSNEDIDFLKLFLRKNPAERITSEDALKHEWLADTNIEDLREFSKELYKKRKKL
Plasmodium falciparum protein kinase 6 (PK6, PF3D7_1337100), sequence (Q8IDW1 1-305): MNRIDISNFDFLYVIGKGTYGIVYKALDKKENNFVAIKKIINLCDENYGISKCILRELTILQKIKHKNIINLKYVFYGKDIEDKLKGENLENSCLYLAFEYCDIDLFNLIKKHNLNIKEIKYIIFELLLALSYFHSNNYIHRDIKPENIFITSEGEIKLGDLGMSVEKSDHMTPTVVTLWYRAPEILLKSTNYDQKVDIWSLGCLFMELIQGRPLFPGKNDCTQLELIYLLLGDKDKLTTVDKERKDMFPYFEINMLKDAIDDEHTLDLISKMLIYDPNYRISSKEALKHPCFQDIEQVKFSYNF

On to `CS(=O)(=O)CCNCc1nc(-c2ccc3c(=O)[nH]cnc3c2)cs1`, for which the growth inhibition in assay [1] is 96% (active); in assay [4], 86% (active). The inhibition – broadly, the relative decrease from the control value, in per cent – in assay [2] was 81% (active); in assay [3], 0%. The result in assay [5], in assay [6], in assay [7] and in assay [8] was inactive.

Consider `O=C(CCc1cnc[nH]1)Nc1cccc(-c2ccc(-c3nc4ccccc4[nH]3)cc2)c1`, for which the growth inhibition is 60% (active) in assay [1] and 100% (active) in assay [4]. In addition, the values for the inhibition in assay [2] and in assay [3] were 24% and 1%, respectively. Moreover, the outcome in assay [5], in assay [6], in assay [7] and in assay [8] was inactive.

On to `Cc1cc(NCCC(=O)Nc2ccccc2)nc(NCc2ccccc2C)n1`, for which the figures for the growth inhibition in assay [1] and in assay [4] were 57% (active) and 100% (active), respectively. The values for the inhibition in assay [2] and in assay [3] were 6% and -1%, respectively. Further, the outcome in assay [5], in assay [6], in assay [7] and in assay [8] was inactive.

For `OCCN1CCN(Cc2cccc(-c3ccc(-c4nc5ccc(C(F)(F)F)cc5[nH]4)s3)c2)CC1`, the growth inhibition in assay [1] is 98% (active); in assay [4] it was 101% (active). For the same compound, the inhibition in assay [2] is 42%; in assay [3] it was -5%. Further, the outcome in assay [5], in assay [6], in assay [7] and in assay [8] was inactive.

On to `Nc1ccc(-c2ccc(NC(=O)Nc3cc(C(F)(F)F)ccc3F)cc2)cn1`, for which the growth inhibition in assay [1] is 39%; in assay [4], 99% (active). Moreover, the inhibition in assay [2] is -6%; in assay [3], -9%. Also, the outcome in assay [5], in assay [6], in assay [7] and in assay [8] was inactive.

On to `Cc1[nH]c(C)c(-c2ccc(Oc3ccc(Cl)cc3)cc2)c(=O)c1Br`, for which the growth inhibition is 96% (active) in assay [1] and 97% (active) in assay [4]. For the same compound, the inhibition was 12% in assay [2] and -4% in assay [3]. The result in assay [5], in assay [6], in assay [7] and in assay [8] was inactive.

For the compound `CN1CCN(c2nsc3ccc(-c4ccc(OCCN5CCCC5)cc4)cc23)CC1`, the growth inhibition in assay [1] was 99% (active); in assay [4], 102% (active). Moreover, the inhibition in assay [2] is 57% (active); in assay [3] it was 6%. Besides, the outcome in assay [5], in assay [6], in assay [7] and in assay [8] was inactive.

As for `Cc1cc(NCCc2ccccc2)nc(/N=C(\N)Nc2ccccc2Cl)n1`, the growth inhibition in assay [1] is 7%; in assay [4], 100% (active). In addition, the inhibition in assay [2] was 20%; in assay [3], -8%. The result in assay [5], in assay [6], in assay [7] and in assay [8] was inactive.

In the case of `CCNc1cc(C(=O)N[C@@H](Cc2ccccc2)[C@H](O)CNCCc2cccc(C(F)(F)F)c2)cc(N2CCCC2=O)c1`, the growth inhibition was 93% (active) in assay [1] and 96% (active) in assay [4]. Also, the inhibition is 7% in assay [2] and 1% in assay [3]. Besides, the outcome in assay [5], in assay [6], in assay [7] and in assay [8] was inactive.

Take `Cc1ccc(-n2c(=O)c3c(n4c(SC(C)C)nnc24)-c2ccccc2CC32CCCCC2)cc1`: the growth inhibition in assay [1] is 88% (active); in assay [4] it was 95% (active). For the same compound, the results for the inhibition in assay [2] and in assay [3] were 8% and 0%, respectively. For the same compound, the outcome in assay [5], in assay [6], in assay [7] and in assay [8] was inactive.

Regarding `CCOc1ccc(C(=O)Nc2cc(Cl)ccc2O)cc1Cl`, the growth inhibition was 84% (active) in assay [1] and 83% (active) in assay [4]. Further, the figures for the inhibition in assay [2] and in assay [3] were 11% and 0%, respectively. For the same compound, the outcome in assay [5], in assay [6], in assay [7] and in assay [8] was inactive.

Turning to `Cc1ccccc1C1CCN(C2CCC(NC(=O)/C=C/c3ccc(F)cc3)CC2)CC1` (stereo not given), the values for the growth inhibition in assay [1] and in assay [4] were 30% and 87% (active), respectively. In addition, the results for the inhibition in assay [2] and in assay [3] were 61% (active) and -2%, respectively. Moreover, the result in assay [5], in assay [6], in assay [7] and in assay [8] was inactive.

Take `c1cc(CN2CCCCC2)cc(-c2ccc(-c3nc4ccccc4[nH]3)cc2)c1`: the growth inhibition in assay [1] is 88% (active); in assay [4] it was 101% (active). Further, the inhibition in assay [2] was 9%; in assay [3], -2%. Moreover, the result in assay [5], in assay [6], in assay [7] and in assay [8] was inactive.

On to `COc1ccccc1NS(=O)(=O)c1cc(C(=O)Nc2ccc(N3CCOCC3)c(S(=O)(=O)Nc3ccccc3Cl)c2)ccc1Cl`, for which the growth inhibition in assay [1] is 25%; in assay [4] it was 97% (active). The inhibition was -3% in assay [2] and -2% in assay [3]. The outcome in assay [5], in assay [6], in assay [7] and in assay [8] was inactive.

Consider `COc1cc(-c2cc3cc(Cl)c(Cl)cc3[nH]2)ccc1C(=O)NC1CCN(Cc2ccccc2)CC1`, for which the figures for the growth inhibition in assay [1] and in assay [4] were 101% (active) and 102% (active), respectively. Further, the inhibition in assay [2] is 12%; in assay [3], -3%. Moreover, the result in assay [5], in assay [6], in assay [7] and in assay [8] was inactive.

`Oc1ccc2[nH]c(-c3cccc(F)c3)nc2c1CN1CCCC1`: the growth inhibition in assay [1] was 47%; in assay [4], 100% (active). Besides, the figures for the inhibition in assay [2] and in assay [3] were 0% and 5%, respectively. Moreover, the result in assay [5], in assay [6], in assay [7] and in assay [8] was inactive.

For the compound `CN(c1ccccc1)c1ccnc(/N=C(\N)Nc2ccc(Cl)cc2)n1`, the values for the growth inhibition in assay [1] and in assay [4] were 6% and 87% (active), respectively. Besides, the inhibition in assay [2] is 30%; in assay [3], -1%. The outcome in assay [5], in assay [6], in assay [7] and in assay [8] was inactive.

For `CCOC(=O)c1ccc2nc(-c3ccc(C(=O)NCc4ccc(C(C)(C)C)cc4)cc3)[nH]c2c1`, the growth inhibition in assay [1] was 34%; in assay [4], 94% (active). Besides, the inhibition in assay [2] was -9%; in assay [3], -3%. For the same compound, the outcome in assay [5], in assay [6], in assay [7] and in assay [8] was inactive.

On to `COc1cc2c(cc1NC(=O)CN1CCN(C(=O)c3ccco3)CC1)oc1ccccc12`, for which the growth inhibition in assay [1] and in assay [4] was 96% (active) in each case. Further, the inhibition in assay [2] is 13%; in assay [3], -2%. The outcome in assay [5], in assay [6], in assay [7] and in assay [8] was inactive.

As to `O=C(c1ccc(F)cc1)N1CCOC(CCN2CCC(c3ccccc3)CC2)(c2ccc(Cl)c(Cl)c2)C1` (stereo not given), the values for the growth inhibition in assay [1] and in assay [4] were 84% (active) and 88% (active), respectively. Moreover, the inhibition in assay [2] is 29%; in assay [3] it was -6%. Also, the result in assay [5], in assay [6], in assay [7] and in assay [8] was inactive.
